bovine MsrA act: bovine methionine sulfoxide reductase A activation. AID 602163. purified bovine MsrA, absorbance read-out. actives 0.3% (n = 360,000). activation, % at 10.6 µM; in the data active = activation above about 7.5%;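 also: 0% = vehicle and 100% = reference activator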
PP1 counter: counter-screen for PP5 inhibitors: inhibitors of human PP1-alpha; actives 0.9% (n = 320,000); P62136; inhibition, % at 6.7 µM; purified PP1alpha, OMFP fluorescence;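 active = inhibition above the mean inhibition of all tested compounds plus 3 SD, computed separately for each screening campaign, cut at about 15% in these data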
EBNA-1 inh: blocks EBNA-1 binding to DNA. AID 1950. inhibition, % at 14.8 µM. actives 0.34% (n = 300,000). EBNA-1 DNA binding, fluorescence polarization; in the data active = inhibition above about 28%
MsrA inhibitor: bovine MsrA inhibition. actives 0.75% (n = 360,000). inhibition, % at 15.5 µM. AID 651718. purified bovine MsrA, absorbance read-out; in the data active = inhibition above about 4.5%;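 also: 0% = vehicle wells with enzyme and 100% = reference inhibitor wells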
PP5 primary: inhibitors of human protein phosphatase 5 (PP5). P53041. purified PP5c, OMFP substrate fluorescence. inhibition, % at 6.7 µM. actives 0.18% (n = 320,000);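 active = inhibition above the campaign's mean inhibition across all tested compounds plus 3 SD, cut at about 9.5% in these data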;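 also: 0% = DMSO only and 100% = 100 µM cantharidin control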
Target sequence (P53041 whole entry, looked up): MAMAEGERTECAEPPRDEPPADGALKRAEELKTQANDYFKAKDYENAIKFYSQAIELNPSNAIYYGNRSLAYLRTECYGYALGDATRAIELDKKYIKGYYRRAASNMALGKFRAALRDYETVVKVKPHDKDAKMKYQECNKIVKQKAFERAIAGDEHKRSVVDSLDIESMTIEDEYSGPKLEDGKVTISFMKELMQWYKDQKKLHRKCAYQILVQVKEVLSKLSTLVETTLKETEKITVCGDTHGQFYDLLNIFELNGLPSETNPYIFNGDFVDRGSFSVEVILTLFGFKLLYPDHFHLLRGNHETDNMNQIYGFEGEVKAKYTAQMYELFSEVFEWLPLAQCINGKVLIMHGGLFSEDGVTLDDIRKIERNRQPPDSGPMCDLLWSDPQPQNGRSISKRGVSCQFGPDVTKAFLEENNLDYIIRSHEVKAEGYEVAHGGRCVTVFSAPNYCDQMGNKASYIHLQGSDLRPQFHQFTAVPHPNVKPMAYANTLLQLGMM
ZTA counter: blocks Epstein-Barr virus ZTA, an EBNA-1 counter-screen; P03206; ZTA-DNA binding, fluorescence polarization; inhibition, % at 11 µM; actives 0.15% (n = 320,000); AID 2234; in the data active = inhibition above about 33%
PP1 inh confirm: human PP1 phosphatase inhibition, confirmation; shares compounds with PP1 counter; purified PP1alpha, OMFP substrate fluorescence; inhibition, % at 6.7 µM; actives 52% (n = 1,900); AID 2358;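 active = mean PP1 inhibition above a set limit taken from the earlier primary screen, cut at about 15% in these data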
PP5 counter: PP5 phosphatase inhibition, counter-screen for PP1 inhibitors. shares compounds with PP1 counter. purified PP5c, OMFP fluorescence. inhibition, % at 6.7 µM. actives 4% (n = 1,900). AID 2360;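 active = mean PP5 inhibition over triplicate wells above about 9.5% taken from the earlier PP1 screen, limit read from the data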
Numbers without * were called inactive; · = no result shown. In the library only some 2.3% were active in any assay of this set; here they are far more common.

SMILES	bovine MsrA act	PP1 counter	EBNA-1 inh	MsrA inhibitor	PP5 primary	ZTA counter	PP1 inh confirm	PP5 counter
O=C(Nc1nc(-c2ccccn2)cs1)c1ccc(Cl)s1	1	31*	-1	-1	6	-10	29*	4
Cc1ccc(C)c(S(=O)(=O)N2CCC(c3nc4c(nnn4Cc4ccc(F)cc4)c(=O)[nH]3)CC2)c1	-1	18*	3	-1	4	6	7	1
O=C(NC(=S)Nc1ccccc1[N+](=O)[O-])c1cncc(Br)c1	1	0	12	1	0	8	·	·
CCSc1ccc(-c2cccc([N+](=O)[O-])c2)nn1	-3	-4	0	2	0	6	·	·
Cc1cc2c(cc1C)-c1nnnn1C(N1CCCC1)C(=O)N2 (stereo unspecified)	·	·	·	-1	·	·	·	·
O=C(CSc1nnc(-c2ccccc2F)o1)N1CCNC1=O	-10	3	·	0	4	-2	·	·
O=C(COc1ccc(F)cc1Cl)Nc1nc(-c2ccccn2)cs1	-3	42*	-9	-1	1	-1	43*	-2
O=C(O)c1cc(-c2cc3ccccc3o2)nn1-c1ccccc1	-2	45*	2	1	2	2	45*	-2
COc1ccc(/C=N/NC(=O)c2[nH]c3ccc(Br)cc3c2-c2ccccc2)c(C(=O)O)c1OC	-2	3	3	3	3	11	·	·
CCc1ccc(Nc2n[n+](-c3ccccc3)c(-c3ccc(N(CC)CC)cc3)s2)cc1	-3	24*	-6	0	1	-10	10	-2
Cc1cccc(NC(=O)CN2C(=O)N/C(=C/c3cc(C)n(-c4ccncc4)c3C)C2=O)c1	-4	19*	8	1	0	13	14	-2
COc1cccc(N=Nc2c(=O)[nH]n3c(=O)c4c([nH]c23)CCC4)c1	-3	20*	-4	0	2	-1	16*	0
Cc1ccc(NC(=O)C2CCCCC2C(=O)O)cc1Cl (stereo unspecified)	-10	1	-11	-1	-1	1	·	·
Cc1ccc(SCc2nc3ccccc3n2CC(=O)Nc2ccccc2)cc1	-2	1	7	2	4	1	·	·
COc1ccc(S(=O)(=O)Nc2ccc(-c3ccc4nncn4n3)cc2)c(OC)c1	2	-3	1	0	-2	8	·	·
CC1(C)Cc2c(cnn2-c2ccc(F)cc2)C(NC(=O)CCN2CCCCC2=O)C1 (stereo unspecified)	-3	·	·	-1	·	·	·	·
O=C(COC(=O)/C=C/c1ccc(F)cc1)Nc1nnc(-c2ccccc2)o1	-1	18*	·	1	4	-6	28*	-8
CCN(Cc1ccccc1)S(=O)(=O)c1ccc(C(=O)Nc2nnc(C)o2)cc1	2	38*	8	1	3	-15	26*	-1
COc1ccccc1C(=O)Nc1ccc2oc(-c3ccc(F)cc3)nc2c1	-11	19*	9	-2	-1	0	12	-7
CC(=O)OCCCN1c2ccccc2Nc2nnc(-c3ccccc3)cc21	-8	29*	-2	2	0	7	28*	-3
CCOC(=O)C1(Cc2ccccc2C)CCCN(C(=O)c2ccoc2)C1 (stereo unspecified)	-7	-4	-11	0	-5	1	·	·
O=C(Nc1nc(-c2ccccc2)cs1)c1ccccc1NS(=O)(=O)c1ccc(F)cc1	-3	21*	2	2	9	10	21*	13*
CC(C)N1CCC(C)(C(=O)Nc2ccc(-n3cccc3)cc2)C1 (stereo unspecified)	-6	·	·	2	·	·	·	·
COc1ccc(C2CC(=O)CC(=O)C2n2cncn2)cc1 (stereo unspecified)	0	-2	2	1	1	10	·	·
COc1ccc(C(=O)NCC(=O)Nc2ccc(-c3ccccc3)cc2)cc1	-2	20*	12	-1	-2	11	33*	-3
SMILES	bovine MsrA act	PP1 counter	EBNA-1 inh	MsrA inhibitor	PP5 primary	ZTA counter	PP1 inh confirm	PP5 counter
CCN(CCNC(=O)Nc1ccc(Cl)cc1)c1ccccc1	-1	0	-11	0	6	6	·	·
CCN1C(=O)C2CCCCN2c2ccc(C(=O)NCCOC)cc21 (stereo unspecified)	-2	-1	10	2	0	19	·	·
C[C@H](CO)N1C[C@H](C)[C@@H](CN(C)Cc2ccc(Oc3ccccc3)cc2)Oc2c(NS(=O)(=O)c3cn(C)cn3)cccc2C1=O	-12	·	·	0	·	·	·	·
COc1cc([N+](=O)[O-])cc(/C=N/NC(=O)C(C)Nc2ccccc2C)c1O (stereo unspecified)	-2	22*	-9	2	3	-11	15	-6
O=C(Cc1ccc(Cl)cc1)Nc1ccc(N2CCCC2)cc1	-3	-2	-9	-1	-6	18	·	·
Cc1nc(SC(C)C(=O)Nc2cccc(C(F)(F)F)c2)c2c(C)c(C(=O)O)sc2n1 (stereo unspecified)	5	45*	2	1	-1	23	15*	-5
Cc1ccc(Cn2nnc3c(=O)[nH]c(C4CCN(S(=O)(=O)c5cc(C)ccc5C)CC4)nc32)cc1	4	28*	4	1	4	9	24*	4
COc1ccc(-c2n[nH]c(C)c2-c2ccc(Cl)cc2)c(O)c1	1	-1	25	0	9	-7	·	·
CCc1nnc(NC(=O)c2ccc(S(=O)(=O)N(CC)Cc3ccccc3)cc2)o1	-2	36*	1	0	-4	-21	32*	0
CCCC(=O)Oc1ccccc1C1SCc2cc(C)c(C)cc2CS1	-2	22*	17	0	-1	2	-2	-6
COc1ccc(NC(=O)CSc2nc(O)cc(=O)n2-c2ccccc2OC)cc1	-5	21*	11	·	0	9	1	-3
O=C(/C=C/c1ccco1)Nc1nc(-c2ccccn2)cs1	-3	32*	-5	3	2	0	40*	-2
CCC(=O)Nc1cccc(-c2cc3ccccc3oc2=O)c1	-8	0	9	2	-1	-1	·	·
CCOc1ccc(CNC(=O)CCn2c(=O)oc3ccccc32)cc1	-10	23*	2	0	3	10	-4	-4
O=C(O)C1C2CCC(O2)C1C(=O)NCCC1=CCCCC1 (stereo unspecified)	0	61*	-12	·	69*	7	31*	41*

Source: PubChem (The Scripps Research Institute Molecular Screening Center)
